# Bioassay records as filed in PubChem.
# The entries come from a sample that favours hits as a whole.
# Tg IFNy HTS: blocks Toxoplasma gondii growth in the presence of IFN-gamma | Toxoplasma gondii growth in IFN-gamma-treated host cells; active compounds read low | activity change, negative = inhibition, % (concentration not given with the values) | 69,000 tested, 3.8% active | AID 1259416; in the data active = activity change below about -70%, passing the limit was not always enough;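 also: host cells are HeLa cells infected with Toxoplasma gondii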
# A number is an active result; 0 = inactive.
SMILES,Tg IFNy HTS
COC(=O)c1c(NCC(C)C)c2cc(F)ccc2[nH]c1=O,0
CC1CN(C(=O)c2nc3c(s2)CCCN3C(=O)C2CC2)CC(C)O1 (configuration not stated),0
COc1ccc(C2c3[nH]c4ccccc4c3CCN2C(=O)c2ccc3c(c2)OCO3)cc1 (configuration not stated),-80.9
Clc1ccc(CCC(Cn2ccnc2)Sc2c(Cl)cccc2Cl)cc1 (configuration not stated),-86
CCOC(=O)c1ccccc1NC(=O)N1CCC2(CC1)Nc1ccccc1-n1cccc12,0
CN(C)C(=O)CN1CCC2(CC1)OC(C(=O)NCc1ccccn1)Cn1ccnc12 (configuration not stated),0
O=C(NCCc1csc(-c2ccccc2)n1)[C@H]1CSCN1C(=O)CCC1CCCC1,0
CC(C)(C)c1oc(C(N)=O)cc1CN1CCCCC1c1ccccn1 (configuration not stated),0
C/C(=N\NC(=S)N1CCC1)c1ccccn1,-80
CCC1(CC)NC(=O)N(CC(=O)Nc2cc(-c3csnn3)ccc2C)C1=O,0
CCOc1cc2c(cc1CN1C3CCC1CC(O)(Cn1nc(C)ccc1=O)C3)OC(C)C2 (configuration not stated),0
Cc1occc1C(=O)N1C[C@@H]2CCCO[C@H]2[C@@H](NC(=O)CC2CC2)C1,0
Cc1ccc(-c2coc(-c3ccc(NC(=O)Nc4ccc(F)cc4F)cc3)n2)c(C)c1,0
CCN1C(=O)CCc2cc(NC(=O)c3ccc(C(C)C)cc3)ccc21,-105
O=C(c1c2c(-c3ccccc3)ncnc2n2ccccc12)N1CCCC1,0
COc1ccc(Cc2nnc(SCC(=O)Nc3cccc(C(C)=O)c3)o2)cc1OC,0
Cn1cccc1C(=O)N1CCN2C[C@H](Oc3ccccc3)C[C@@H]2C1,0
Cc1cccc(NC(=O)Cn2ncc3c(N4CCN(c5ccccc5)CC4)ncnc32)c1C,0
CCOc1ccc(-c2nc(CN(C)S(=O)(=O)c3ccc(C)c(C)c3)c(C)o2)cc1,-102
CC(=O)N1C[C@H]2CCCN(c3ncc(C)cn3)[C@H]2C1,0
COc1ccc(C(=O)/C=C2/c3ccccc3CC(C)(C)N2C)cc1,0
O=C(Nc1ccc(CN2CCOCC2)cc1)c1cc2ccccc2o1,0
CC(C)n1cnc2c(NCc3ccccc3)nc(NCCCO)nc21,0
CC[C@H](CO)Nc1nc(Nc2cccc(-c3ccccn3)c2)c2ncn(C(C)C)c2n1,-79
CCc1cccc(C)c1NC(=O)Cn1c(=O)cc(C(=O)N2CCc3ccccc3C2)c2ccccc21,0
SMILES,Tg IFNy HTS
Cc1ccccc1N1CC2(CCN(C(=O)Cc3ccc(F)cc3)C2)CC1=O (configuration not stated),0
O=C(NCc1ccccc1)c1ccc(S(=O)(=O)c2ccc(Oc3ccccc3)cc2)cc1,0
CN(C)C(=O)N1C[C@@H]2COC[C@]2(COCC2CCOCC2)C1,0
CC(C)(C)c1cc2nc(C(F)(F)F)cc(N3CCN(C(=O)c4ccccc4)CC3)n2n1,-86
COC(=O)c1ccc(NC(=O)C(=O)NCCc2csc(-c3ccc(Cl)cc3)n2)cc1,0
Cc1ccc(-c2nnc(-c3nc(NCc4ccccc4F)c4ccccc4n3)o2)cc1,0
Cc1nnc(SCC(=O)N2CCc3[nH]c4ccc(F)cc4c3C2)o1,0
COC(=O)c1c(NCCc2c[nH]c3ccccc23)c2cc(Cl)ccc2[nH]c1=O,-114.8
CO/N=C(/C(=O)N[C@@H]1C(=O)N2C(C(=O)OCOC(=O)C(C)(C)C)=C(/C=C/c3scnc3C)CS[C@H]12)c1csc(N)n1,0
O=C(NCCOc1ccccc1F)[C@H]1Cc2ccccc2CN1,0
Clc1ccc(-c2nnc(-c3nc(NCc4ccccc4)c4ccccc4n3)o2)cc1,0
CC(C)c1nnc(CN(C)C2CCCc3ccccc32)o1 (configuration not stated),0
CC(=O)N(c1ccc2oc(=O)sc2c1)S(=O)(=O)c1ccc(F)cc1,0
c1coc(CN2C[C@H](OCC3CCOCC3)[C@@H]3COC[C@@H]32)c1,0
Cc1ccc(S(=O)(=O)N2CCn3nnc(COCC4CC4)c3C2)cc1F,0
Nc1nc(Nc2ccc3c(c2)CC[C@@H](N2CCCC2)CC3)nn1-c1cc2c(nn1)-c1ccccc1CCC2,-76.4
O=C(C#Cc1ccccc1)Nc1ccc(OC(F)(F)F)cc1,0
O=C(NC1CCN(S(=O)(=O)Cc2ccccc2)CC1)c1ccc(F)cc1,0
Cc1ccc(OCC(=O)N2CCCn3cncc3C2)cc1C,0
c1cc(-c2ccc(-c3ncnc4ccsc34)cc2)[nH]n1,-82
O=C(Cc1ccc(O)cc1)N1C[C@@H]2C3CCC(CC3)[C@@H]2C1,0
O=C(NCc1ccco1)C(Sc1ccccc1)c1ccccc1 (configuration not stated),0
